Screens (PubChem BioAssay)
Compounds with a hit are over-represented: about 3% of the library has one in this group of screens.
ABHD5-PLIN5 inh = ABHD5-PLIN5 protein interaction inhibition; Q00G26+Q8WTS1; Split G. princeps luciferase complementation, luminescence, 4 h; inhibition, % at 4 µM; 0.78% of 360,000 active; AID 602281;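 active means inhibition above the mean inhibition across every tested compound plus 3 SD, cut at about 22% in these data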;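 further: 0% = DMSO only wells and the 100% control is not disclosed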
Target sequence (Q00G26 whole entry, looked up): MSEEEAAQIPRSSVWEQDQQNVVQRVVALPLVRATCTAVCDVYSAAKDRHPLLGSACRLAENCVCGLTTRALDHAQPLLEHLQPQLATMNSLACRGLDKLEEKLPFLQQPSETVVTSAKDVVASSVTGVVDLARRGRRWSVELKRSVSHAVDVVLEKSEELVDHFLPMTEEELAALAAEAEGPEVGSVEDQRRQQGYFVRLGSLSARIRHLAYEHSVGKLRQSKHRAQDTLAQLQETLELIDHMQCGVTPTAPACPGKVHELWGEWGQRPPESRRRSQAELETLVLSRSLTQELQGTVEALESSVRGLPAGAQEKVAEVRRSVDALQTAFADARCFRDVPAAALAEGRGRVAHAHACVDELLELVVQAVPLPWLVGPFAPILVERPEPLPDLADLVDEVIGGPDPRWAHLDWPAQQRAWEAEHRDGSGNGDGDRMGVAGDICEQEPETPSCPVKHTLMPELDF
Target sequence (Q8WTS1 whole entry, looked up): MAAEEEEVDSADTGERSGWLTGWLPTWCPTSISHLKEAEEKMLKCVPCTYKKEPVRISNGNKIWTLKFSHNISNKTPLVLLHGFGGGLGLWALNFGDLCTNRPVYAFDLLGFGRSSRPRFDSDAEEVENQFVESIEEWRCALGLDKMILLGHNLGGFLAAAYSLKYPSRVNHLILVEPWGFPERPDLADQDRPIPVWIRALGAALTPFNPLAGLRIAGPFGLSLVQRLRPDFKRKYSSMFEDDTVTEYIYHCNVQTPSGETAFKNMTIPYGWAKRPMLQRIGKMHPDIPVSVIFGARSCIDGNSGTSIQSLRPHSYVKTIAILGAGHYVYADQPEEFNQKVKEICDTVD
TRPM1 prom inh = MITF TRPM1 promoter inhibition in SK-MEL-5 cells; inhibition, % at 12.5 µM; 0.83% of 330,000 active; SK-MEL-5 TRPM1 promoter luciferase, 24 h;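 active means mean inhibition across replicates of 60% or more, whatever share of single replicates reaches that level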
CF NFkB block = blocks PAF-induced NF-kB reporter in cystic fibrosis cells | KKLEB NF-kB-GFP reporter, GFP fluorescence overnight | 0.86% of 360,000 active | inhibition, % at 5 µM;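 active means at least 50% inhibition at 5 µM, scaled per plate between neutral and stimulator controls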;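 further: PAF is a Pseudomonas aeruginosa culture filtrate used as stimulus; plate controls were PAF-stimulated DMSO wells for no effect and unstimulated DMSO wells for full effect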
HIF-2a block = blocks HIF-2a reporter activity | 786-0 RCC cells HIF-2a reporter, luciferase luminescence, overnight | inhibition, % at 18.8 µM | 0.72% of 360,000 active;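 active means inhibition of the luminescence signal of 40% or more relative to plate controls, in a single-dose primary screen at 18.75 µM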
Peg3 promoter = inhibitors of Peg3 promoter; inhibition, % at 20 µM; HeLa PEG-Prom luciferase reporter, luminescence, overnight; 1.7% of 360,000 active;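 active means inhibition of at least 50% at 20 µM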
KKLEB tox = counter-screen for CF NF-kB inhibitors: cytotoxicity. KKLEB CF airway cells viability, ATPlite luminescence, overnight; hits give low values; cells stimulated with P. aeruginosa culture filtrate. activity change (cytotoxicity), % at 5 µM. 0.36% of 360,000 active. AID 602141;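 active means corrected activity change at or below -50% at 5 µM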
* marks the source's active call; other numbers are inactive results; ? = inconclusive; . = not tested or not shown; ! = not active in a repeat.

SMILES | ABHD5-PLIN5 inh | TRPM1 prom inh | CF NFkB block | HIF-2a block | Peg3 promoter | KKLEB tox
O=[N+]([O-])c1cccc(S(=O)(=O)Nc2nc3ccccc3nc2Nc2cccc(S(=O)(=O)N3CCCCC3)c2)c1 | 4 | 34 | 61* | 56* | 50 | -55*
N#CC1=C(N2CCOCC2)/C(=C\c2ccccc2)CC1 | -1 | -1 | -6 | 16 | 21 | 6
CCN1CCN(Cc2ccc(NC(=O)c3cc(NC(=O)c4nccnc4N)cc(OC)c3)cc2C(F)(F)F)CC1 | 13 | 73* | 42 | -21 | 1 | -16
COc1ccc2c(c1)C(C)(Cc1ccc(C(=O)c3ccccc3)cc1)C(=O)N2 (stereo unspecified) | 4 | . | 6 | 5 | 47 | 4
Cc1ccc(S(=O)(=O)N(CC(O)CN2CCOCC2)c2cccc([N+](=O)[O-])c2)cc1 (stereo unspecified) | 0 | 3 | -5 | 2 | 2 | 5
CN(C)CCNc1cccc2sc3ccc(O)cc3c(=O)c12 | -8 | . | -66 | 43* | 99* | -29
COc1ccc(CNc2nc(NCc3ccc(OC)c(OC)c3)n(C(=O)c3cccs3)n2)cc1OC | 23* | -17 | -16 | -114 | -38 | 4
Cn1cc(C(=O)NCc2ccc(Cl)cc2)c(=O)c2cc(S(=O)(=O)N3CCOCC3)ccc21 | -11 | -4 | 14 | 20 | 2 | -10
COC(=O)N1C(=O)[C@](c2ccccc2)(C2CCCC2)N1C(=O)OC | 3 | 14 | 11 | 27 | 30 | -16
O=C1OCCC1Sc1nnc(-c2ccc(Br)cc2)o1 (stereo unspecified) | 3 | 12 | 3 | 47* | 28 | -9
CSCCC(NC(=O)c1ccccc1Cl)C(=O)N1CCN(C(c2ccccc2)c2ccccc2)CC1 (stereo unspecified) | 3 | 15 | 2 | -3 | 0 | -21
CCOC(=O)c1c(C)c(C(=O)Nc2cc(OC)ccc2OC)c(C)n1CC | -2 | 10 | 13 | -57 | 57* | -15
Cc1ccccc1Cn1c(=N)n(CC(O)c2ccco2)c2ccccc21 (stereo unspecified) | 2 | -4 | 7 | 7 | 4 | -12
O=C(CCCN1C(=O)/C(=C\c2ccccc2)SC1=S)Nc1ccc(C(=O)O)cc1 | 6 | 6 | 2 | -2 | -30 | -1
C#CCOCCOCCOCCNc1nc(N2CCN(C(=O)[C@H](CCCCN)n3cc([C@@H](N)CC(C)C)nn3)CC2)nc(N2CCN(C(=O)[C@H](Cc3cc4ccccc4[nH]3)n3cc([C@@H](N)Cc4ccc(O)cc4)nn3)CC2)n1 | 25* | 0 | -13 | 21 | -12 | 12
Cc1nn(C)c(Cl)c1CN1CCC(CO)(CCOc2ccccc2)CC1 | 7 | 3 | 0 | 5 | 7 | -1
Cc1nn(-c2ccccc2)c(N2CCCC2)c1/C=N/NC(=O)c1cc(-c2cccnc2)nc2ccccc12 | 3 | 10 | 22 | 17 | 46 | -7
CC(C)(C)C(=O)NC(=S)NNC(=O)c1ccc(-c2ccccc2)cc1 | -6 | ? | 56* | -12 | 40 | -18
COc1ccc(NC(=O)C2CCN(S(=O)(=O)c3cccs3)CC2)cc1OC | 2 | 7 | -1 | 9 | 6 | 13
CC1CCCCC12NC(=O)N(CC(=O)Nc1ccc(N3CCCCC3)cc1)C2=O (stereo unspecified) | -4 | -9 | -12 | -2 | 1 | 3
CN(C)CCCN(C(=O)c1ccc2ccccc2c1)c1nc2cc3c(cc2s1)OCO3 | 13 | -22 | 4 | 3 | 3 | 0
CCc1ccc(OCC(=O)NC(NC(=S)Nc2ccc(Cl)cc2)C(Cl)(Cl)Cl)cc1 (stereo unspecified) | -6 | 30 | 27 | 15 | 52* | -16
O=C(Nc1ccc(F)c(Cl)c1)c1cc(C2CCCN(S(=O)(=O)c3cccc4cccnc34)C2)on1 (stereo unspecified) | -2 | . | -2 | -154 | -59 | -1
Cc1ccc(CNC(=O)CSc2nc3c(sc4ccccc43)c(=O)n2CCCN2CCCC2)cc1 | 3 | 43 | 22 | -3 | 109* | -10
CC(C)=NNc1cnnc2ccc([N+](=O)[O-])cc12 | -5 | . | 36 | -44 | 22 | -3
SMILES | ABHD5-PLIN5 inh | TRPM1 prom inh | CF NFkB block | HIF-2a block | Peg3 promoter | KKLEB tox
CC(Sc1nnnn1-c1ccc(O)cc1)C(=O)NC1CCCCC1C (stereo unspecified) | -2 | -10 | -36 | 4 | 19 | 15
O=C1C=CC(=O)N1c1ccc(OC(F)F)cc1 | 20 | 35 | 10 | 50* | 104* | -6
CCN(CCCNC(=O)c1nn(C)c2c1CS(=O)(=O)c1ccccc1-2)Cc1ccccc1 | 1 | -6 | 3 | 7 | -8 | 12
COc1ccc(C)cc1NC(=O)C(c1ccccc1)N1CCN(CC(=O)NC2CC2)CC1 (stereo unspecified) | 11 | -3 | -1 | -4 | 15 | 4
COC(=O)c1cnc(Nc2nc(C(N)Cc3ccc(Cl)cc3)cs2)nc1C(F)(F)F (stereo unspecified) | -6 | . | 16 | 17 | 96* | -16
COc1ccc(/C=C\C(=O)O[C@@H]2C(O)C(O[C@@H]3OC(C)[C@H](O[C@@H]4OCC(O[C@H]5O[C@H](CO)[C@@H](O)C(O)C5O)C(O)C4O)C(O)C3O)[C@H](OC(=O)[C@]34CCC(C)(C)C[C@@H]3C3=CCC5[C@@]6(C)CC(O)C(O[C@@H]7OC(CO)C(O)[C@H](O)[C@H]7O)[C@@](C)(C(=O)O)C6CC[C@@]5(C)[C@]3(CO)CC4)O[C@H]2C)cc1 (stereo partly specified) | 16 | 68* | -58 | 34 | 51* | 8
Cc1ccc(-c2nn3c(C)nnc3c3ccccc23)cc1S(=O)(=O)NC(C)c1ccccc1 (stereo unspecified) | 3 | 4 | -86 | 17 | 19 | -63*
Nc1nonc1C(=O)NCCNC(=O)c1ccc(Cl)c(Cl)c1 | 6 | 8 | 8 | 32 | 9 | 4
NC(=S)NN=Cc1nccc2ccccc12 | -21 | 38 | 87* | -155 | -58 | -74*
Cc1ccc(CNc2nc(NCC3CC3)nc3ccsc23)c(C)c1 | -1 | . | 29 | 19 | 77* | -17
Cc1cc(-c2ccccc2)n(-c2cc(N/N=C/c3ccccc3O)ncn2)n1 | 4 | 50 | 74* | 47* | 45 | -54*
C#CCOCCOCCOCCNc1nc(N2CCN(C(=O)CCCCCCCCCCNC(=O)[C@H](CCCCN)n3cc(C[C@@H](C)CC)nn3)CC2)nc(N2CCN(C(=O)CCCCCCCCCCNC(=O)[C@@H]([C@H](C)O)n3cc(C)nn3)CC2)n1 | 53* | 94* | 26 | 63* | 98* | -49
CC1=C(C(=O)Nc2ccc(C)cc2C)C(c2cccc([N+](=O)[O-])c2)n2nc(C(=O)OC(C)C)nc2N1 (stereo unspecified) | -1 | 7 | -14 | 20 | 81* | -25
COc1ccc(C(CCNC(C)c2ccccc2)c2ccc(F)cc2)cc1 (stereo unspecified) | 13 | 70* | -6 | -17 | 107* | 0
CC1CN(c2nc(-c3ccc(Br)cc3)nnc2-c2ccccc2)CC(C)N1 (stereo unspecified) | 16 | 23 | 14 | -60 | 62* | -10
COc1cc(C(=O)Oc2cccc(Nc3ncnc4ccccc34)c2)cc(OC)c1OC | -4 | 26 | -1 | -47 | 62* | 6
NC(=S)NN=C1c2cc(OCCN3CCOCC3)ccc2-c2ccc(OCCN3CCOCC3)cc21 | 2 | 79* | -51 | 19 | 107* | -38
O=[N+]([O-])c1ccc(N2CCN(Cc3ccccc3)CC2)c2c1no[n+]2[O-] | 10 | . | 42 | 24 | 95* | -61*
CS(=O)(=O)Nc1ccc([N+](=O)[O-])cc1Oc1ccccc1 | -11 | 11 | 69* | 32 | 10 | -3
CC(C)C[C@H]1CNC(=S)N1C[C@H]1CCCN1C[C@H](Cc1ccc(O)cc1)N1C[C@H](Cc2ccc(O)cc2)N(CC2CCCCCC2)C1=S | 27* | . | 71* | -19 | 101* | -59*
